Test results taken from PubChem BioAssay.

What follows are compounds tested against Left-right determination factor 2 (Homo sapiens) (UniProt O00292) (assay: LEFTY2 binders on small-molecule microarrays, primary screen, biochemical, small-molecule microarray, 635 nm fluorescence scan (AID 1110)). Settings: LEFTY2 binding, higher = more signal.
Chain of Left-right determination factor 2 (Homo sapiens) (O00292 whole entry, looked up): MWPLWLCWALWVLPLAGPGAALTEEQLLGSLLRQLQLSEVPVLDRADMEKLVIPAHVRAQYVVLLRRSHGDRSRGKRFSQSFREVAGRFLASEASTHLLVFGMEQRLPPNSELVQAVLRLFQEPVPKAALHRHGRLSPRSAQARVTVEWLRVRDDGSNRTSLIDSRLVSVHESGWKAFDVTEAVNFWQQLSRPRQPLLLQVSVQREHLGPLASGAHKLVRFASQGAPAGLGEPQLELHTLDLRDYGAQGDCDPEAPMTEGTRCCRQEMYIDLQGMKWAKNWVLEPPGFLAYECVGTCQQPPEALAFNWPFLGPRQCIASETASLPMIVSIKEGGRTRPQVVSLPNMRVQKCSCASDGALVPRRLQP

| Structure (SMILES) | composite z-score |
| --- | --- |
| CCCCC(CC)C(O)C1C=CC2C(=O)NC(=O)C2N1Nc1ccccn1 (configuration not stated) | 0.0645 |
| CC(C)C[C@@H]1NC(=O)[C@@H]2C[C@H](C(=O)NCCCC[N+](C)(C)C)[C@H](c3cccc(OCCO)c3)N2C1=O | 1.01 |
| COCCOC(=O)N1C(=O)[C@@]2(c3ccccc31)[C@H](c1ccccc1OCCO)N1[C@H](c3ccccc3)[C@H](c3ccccc3)OC(=O)[C@H]1[C@@H]2C(=O)N1CCc2cc(OC)c(OC)cc2C1 | 0.415 |
| CN1C(=O)C2C=CC(C(O)COCc3ccccc3)N(Nc3ccccc3)C2C1=O (configuration not stated) | 0.0615 |
| [N-]=[N+]=NCc1ccccc1[C@H]1OC(c2ccc(OCCCO)cc2)=N[C@@]1(Cc1ccccc1N=[N+]=[N-])C(=O)NCCN1CCOCC1 | 0.528 |
| C[N+](C)(C)CCCCNC(=O)[C@H]1C[C@H]2C(=O)NCC(=O)N2[C@H]1c1ccc(O)cc1 | 0.794 |
| Cc1ccc(F)cc1S(=O)(=O)N[C@@H]1CCN(C(=O)c2ccc(OC(C)C)cc2)C1 | 1.08 |
| COCCOC(=O)N1C(=O)[C@@]2(c3ccccc31)[C@H](c1ccc(OCCO)cc1)N1[C@H](c3ccccc3)[C@H](c3ccccc3)OC(=O)[C@H]1[C@@H]2C(=O)NC[C@H](O)c1ccccc1 | 0.0792 |
| CCCCC=C[C@@H](NC(=O)CCc1ccccc1)c1ccccc1 | 0.151 |
| COc1ccc([Si](C)(C)[C@@H]2[C@@H](CCO)O[C@]3(C(=O)N(Cc4ccc(N5C(=O)c6ccccc6Oc6ccccc65)cc4)c4ccccc43)[C@H]2C)cc1 | -1.16 |
| CC[C@@H]1[C@@H]2C3C(=O)N(CC)C(=O)C3CC(=O)[C@@H]2[C@H](c2ccc(C)cc2)N1S(=O)(=O)c1ccc(C)cc1 (some centres not stated) | 0.336 |
| COCCOC(=O)N1C(=O)[C@@]2(c3cc(C#CC4(O)CCCCCC4)ccc31)[C@H](C(=O)N1CCc3cc(OC)c(OC)cc3C1)[C@H]1C(=O)O[C@H](c3ccccc3)[C@H](c3ccccc3)N1[C@@H]2c1ccccc1OCCO | 1.17 |
| COc1ccc(C#Cc2ccc3c(c2)[C@]2(C(=O)N3)[C@H](C(=O)O)[C@H]3C(=O)O[C@H](c4ccccc4)[C@H](c4ccccc4)N3[C@@H]2c2ccc(OCCO)cc2)cc1 | 0.336 |
| COc1ccc(C#Cc2ccc3c(c2)[C@]2(C(=O)N3)[C@H](c3ccc(OCCO)cc3)N3[C@H](c4ccccc4)[C@H](c4ccccc4)OC(=O)[C@H]3[C@@H]2C(=O)N2CCN(c3ncccn3)CC2)cc1 | 0.201 |
| [N-]=[N+]=NCc1ccccc1[C@H]1OC(c2ccc(OCCCO)cc2)=N[C@@]1(Cc1ccccc1N=[N+]=[N-])C(=O)N1CCCCC1 | 0.291 |
| CCCC=C(CCC)[C@@H](NS(=O)(=O)c1ccccc1)c1ccc(C(F)(F)F)cc1 | 0.0643 |
| COc1cc2c(cc1OC)CN(C(=O)[C@@H]1[C@H]3C(=O)O[C@H](c4ccccc4)[C@H](c4ccccc4)N3[C@H](c3ccc(O)cc3)[C@@]13C(=O)Nc1ccc(C#CCNC(N)=O)cc13)CC2 | 0.382 |
| COc1ccc([Si](C)(C)[C@@H]2[C@@H](CCO)O[C@]3(C(=O)N(Cc4cccc(N5C(=O)COc6ccccc65)c4)c4ccccc43)[C@H]2C)cc1 | -0.382 |
| C=CC[C@@]1(C(=O)NCCN2CCOCC2)N=C(c2ccc(OCCCO)cc2)O[C@@H]1c1ccccc1 | 0.902 |
| O=C1c2ccccc2[C@](Cc2ccccc2I)(C(=O)NCC(F)(F)F)[C@H](c2ccc(CO)cc2)N1Cc1ccccc1 | -0.38 |
| COc1ccc(C(=O)Nc2ccc3c(c2)[C@]2(O[C@@H](CCO)[C@H]([Si](C)(C)c4ccc(OC)cc4)[C@H]2C)C(=O)N3Cc2ccccc2)cc1 | 0.793 |
| COC(=O)[C@@]1(Cc2ccc(OC)cc2)[C@H]2c3cc(C(=O)N(C)C)n(CCF)c3C[C@H]2CN1C(=O)c1ccccc1 | 0.216 |
| COC(=O)c1c(CC[C@@H](CO)NC(=O)N[C@@H](C)Cn2cc(C3(O)CCCC3)nn2)oc(C(C)=O)c1C(=O)OC | 0.0541 |
| CC1=C2[C@@H](CCc3ccccc3)OB(O)C[C@@H]2[C@@H]2C(=O)C=CC(=O)[C@@H]2C1 | 1.12 |
| CCCNC(=O)[C@@]1(Sc2ccc(C)cc2)CC(=O)N(Cc2ccccc2)[C@@H]1c1ccc(CO)cc1I | -0.045 |
| CC(C)C(CO)N1C(=O)[C@@H]2[C@H]3C(=O)OCC=C[C@H]3OC23C=CCN(Cn2nnc4ccccc42)C(=O)[C@@H]13 (some centres not stated) | -0.734 |
| O=[N+]([O-])c1ccc(C[n+]2ccc(-c3ccc(CO)cc3)cc2)o1 | 0.187 |
